Screening data as filed in PubChem BioAssay.
An excerpt weighted towards active compounds, which were near 9.5% of everything screened.
Tau ThT inhib = inhibitors of human tau fibril formation, thioflavin T binding; recombinant tau K18 P301L, heparin-induced fibrillization, ThT fluorescence; AID 1460; P10636; Potency, µM (top dose mostly 57.4 µM), for the others: at the highest dose activity, negative = inhibition, most hits filed as inhibitors; 270,000 tested, 2.1% active; also: nearly all actives have a fitted effect of over 55% in size
Target sequence (P10636 561-689 P618L limits assumed): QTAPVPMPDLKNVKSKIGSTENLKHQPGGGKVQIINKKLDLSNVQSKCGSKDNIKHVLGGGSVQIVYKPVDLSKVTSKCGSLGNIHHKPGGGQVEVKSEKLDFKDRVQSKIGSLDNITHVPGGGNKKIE
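Using a mix of unlabeled (15 uM) and Alexa 594-labeled (0.24 uM) tau K18 P301L, heparin-triggered fibrillization over 6 hr at 37 C was scored by ThT fluorescence.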
ALDH1A1 block = blocks purified human ALDH1A1 activity | P00352 | Purified ALDH1A1, NADH fluorescence, propionaldehyde substrate | Potency, µM (doses to about 75.3 µM), for inactives: at the highest dose activity, negative = inhibition, most hits filed as inhibitors | 220,000 tested, 7.3% active | AID 1030; active = well fitted inhibition curve with a large enough effect, not every such curve was filed as active; inconclusive = small, poorly fitted or top-dose-only effect, or another doubt; inactive = no such curve, though single readings can be large or run the other way;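 also: plate controls were no enzyme wells and a reference inhibitor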
Tau fluor counter = counter-screen for tau fibril formation inhibitors; tau K18 P301L (four-repeat tau fragment) Alexa594 fluorescence, heparin fibrillization; Potency, µM (top dose mostly 57.7 µM), for inactives: at the top dose activity change, negative = decrease; 280,000 tested, 0.93% active; also: nearly all actives have a fitted effect of over 55% in size
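Human K18 P301L tau (15 uM unlabeled plus 0.24 uM Alexa 594-labeled, final) in 100 mM sodium acetate pH 7 was mixed with compound and 20 uM heparin and incubated 6 hr at 37 C.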
Tau fibril FP = inhibitors of human tau fibril formation. K18 P301L tau heparin fibrillization, Alexa594 FP, 6 h. AID 1468. Potency, µM (series often up to 57.7 µM), inactives show at the top dose activity, negative = inhibition, hits mostly inhibitors. P10636. 280,000 tested, 0.39% active; also: nearly all actives have a fitted effect of over 55% in size
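Compound effects on tau fibrillization are measured by Alexa 594 fluorescence polarization (ex 555, em 632 nm). K18 P301L tau is used at 15 uM with 0.24 uM labeled tracer, and 20 uM heparin induces aggregation over 6 hr at 37 C.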
NPSR antagonist = blocks cAMP signaling of the human neuropeptide S receptor; Q6W5P4; CHO-NPSR cells, cAMP TR-FRET, antagonist mode; Potency, µM (highest dose often 38.3 µM), for inactives: top-dose activity change, negative = inhibition, most hits filed as inhibitors; 220,000 tested, 1% active; AID 1461; also: nearly all actives have a fitted effect of over 50% in size
HPGD block = HPGD (human) dehydrogenase inhibition; AID 894; Potency, µM, for inactives: top-dose activity change, negative = inhibition, hits mostly inhibitors; purified HPGD, NADH fluorescence kinetic, PGE2 substrate; 150,000 tested, 4.3% active; active = well fitted inhibition curve with a large enough effect, not every such curve was filed as active; inconclusive = small, poorly fitted or top-dose-only effect, or another doubt; inactive = no such curve, though single readings can be large or run the other way
Target sequence (P15428 whole entry, looked up): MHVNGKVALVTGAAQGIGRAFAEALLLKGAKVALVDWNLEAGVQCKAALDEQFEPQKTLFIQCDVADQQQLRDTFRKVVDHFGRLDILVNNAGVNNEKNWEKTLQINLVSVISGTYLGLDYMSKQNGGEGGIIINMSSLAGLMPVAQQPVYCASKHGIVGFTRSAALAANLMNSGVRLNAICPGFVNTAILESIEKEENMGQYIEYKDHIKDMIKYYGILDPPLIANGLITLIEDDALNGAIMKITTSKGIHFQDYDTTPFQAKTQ
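NADH formation kinetics: reaction with 30 uM PGE2 and 1 mM NAD+ (final), 20 nM enzyme, Tris-HCl pH 8 with Tween 20, after 15 min compound preincubation at room temperature. Fluorescence change, last versus first of five reads.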
Starred values were filed as active, the others as inactive; ? = inconclusive; . = not tested or not shown; [ ] = dose if it differs, or a comment. Unless noted, calls follow the shape of the dose curve; as a rule, active = well fitted curve in the direction sought with a large enough effect; inconclusive = small, poorly fitted or top-dose-only effect, or another doubt; inactive = no such curve, though single readings can be large; an effect the other way counts as inactive or inconclusive. Unless noted, % is scaled to controls: 0 for no effect and ±100 for the full control effect; potency is read from the fitted curve at half-maximal effect.

SMILES	Tau ThT inhib	ALDH1A1 block	Tau fluor counter	Tau fibril FP	NPSR antagonist	HPGD block
O=C(c1cnc2ccccn2c1=O)N1CCCc2ccccc21	-6%	8.9µM*	0%	-4%	-27%[46.1 µM]	-9%
COc1ccc(CCNC(=O)Cn2c(-c3ccc(F)cc3)cc(C(C)=O)c2C)cc1OC	-3%	.	-1%	2%	.	.
O=C(Nc1ccccc1)Nc1ccccc1NS(=O)(=O)c1cccs1	-1%	-3%	-19%	-5%	7%	-5%
CC1(C)Cc2nc3sc4c(NCCO)ncnc4c3cc2CS1	-4%	.	5%	4%	7%[7.67 µM]	.
Cc1ccc(CCNC(=O)c2ccc(CS(=O)(=O)c3ccc(Br)cc3)o2)cc1	-2%	.	-6%	-5%	.	.
COC(=O)CC1c2ccccc2C=C(C2CC2)N1C(=O)OC (stereo unspecified)	-8%	1%	-7%	-1%	.	-3%
Cc1cccc(N=Cc2cc(Br)cc(Cl)c2O)c1	14µM*	-1%	-9%	-14%	-19%	.
COc1ccc2c(c1)Cc1sc(NC(=O)c3cccs3)nc1-2	13µM*	2.5µM*	?	?	?	-24%
O=C(Nc1ccc(C(F)(F)F)cc1)c1csc(-c2ccncc2)n1	?	-6%	?	-10%	-30%	.
O=S(=O)(CCN1CCN(C(c2ccccc2)c2ccccc2)CC1)C(F)(F)F	?	0.35µM*	-14%	-6%	?	-6%
CCOc1ccc(NC(=O)C2CC=CCC2C(=O)O)cc1 (stereo unspecified)	-2%	-1%	3%	-15%	6%[46.1 µM]	-14%
CCC(=O)C1=C(c2ccc(F)cc2)N(C(=O)CC)n2c(nnc2-c2ccc(OC)cc2)S1	?	.	-20%	?	.	.
Cc1cccc(NC(=S)NCC2CCCO2)c1 (stereo unspecified)	-13%	-5%	-5%	6%	-8%[46.1 µM]	14µM*
Cc1cccc(-n2c(-c3ccncc3)n[nH]c2=S)c1	-10%	?	-7%	-8%	-15%[46.1 µM]	-28%
CCOc1ccccc1C(=O)NC1(C(F)(F)F)C(=O)Nc2c1c(=O)[nH]c(=O)n2-c1ccccc1 (stereo unspecified)	-6%	.	-6%	?	.	.
COc1ccccc1-n1c(=O)c(C#N)c(-c2ccc([N+](=O)[O-])cc2)c2cc(C(=O)c3ccccc3O)cnc21	.	.	?	2%	-20%	.
COc1ccc(C(=S)Nc2ccc(C)cc2)cc1	-8%	?	0%	3%	-9%[46.1 µM]	22µM*
CCc1cccc(NC(=O)c2ccc(NC(=O)N3CCSc4ncccc43)cc2)c1	-17%	.	-26%	-5%	.	.
O=S(=O)(NCCSc1ccccc1)c1ccc2c(c1)OCCO2	-7%	0.56µM*	-22%	5%	-1%[46.1 µM]	-17%
C[C@](N)(Cc1ccc(O)cc1)C(=O)O	-1%	4%	1%	12%	-4%[46.1 µM]	-5%
COc1ccc(-c2csc(N3CCN(C(=O)c4ccccc4)CC3)n2)cc1	?	?	-28%	11%	-22%[46.1 µM]	-14%
COc1ccc(Cc2nnc(NC(=O)Cn3cnc4c3c(=O)n(C)c(=O)n4C)s2)cc1OC	0%	?	-6%	3%	1%[46.1 µM]	14µM*
O=C(CCNc1cccc(C(F)(F)F)c1)c1ccco1	-17%	2.5µM*	-18%	8%	2%[46.1 µM]	-9%
CC(=O)O[C@@H]1CC2C(C)(C)C(=O)C=C[C@]2(C)C2CC[C@]3(C)C(=CC[C@H]3C3CO[C@@H](C(C)(C)O)[C@H](O)C3)[C@@]21C (stereo partly specified)	?	2%	-16%	-1%	.	-9%
C/C(=N\NC(=O)c1cccc(Cl)c1)C1C(=O)c2ccccc2C1=O	8%	13µM*	12%	5%	-38%	?
SMILES	Tau ThT inhib	ALDH1A1 block	Tau fluor counter	Tau fibril FP	NPSR antagonist	HPGD block
CN(CCO)c1nc(N)c2c(N)nc3c(c2c1C#N)CC(=O)N3C1CCCC1	28µM*	?	?	?	-9%[46.1 µM]	?
COc1ccc(Nc2sc(C(=O)c3ccccc3)c(N)c2C(=O)Nc2cc(C)ccc2C)c(OC)c1	?	.	?	3%	.	.
Cc1cc(N=Nc2ccc(Cl)cc2)cc(CN2CCCC2)c1O	28µM*	2%	?	?	?	.
Cc1nc(C)c(-c2csc(Nc3cccc(O)c3)n2)s1	4.5µM*	?	18µM*[quencher]	?	54%	.
Cc1nc2cnc(OCc3ccccc3)nc2n(C)c1=O	.	-12%	.	.	.	.
COc1ccc(CC(=O)NCc2ccc3c(c2)CCN3C(C)=O)cc1	7%	.	5%	-1%	.	.
CN1CCc2nc(SCC(=O)Nc3ccc(OC(F)(F)F)cc3)c(C#N)c(-c3cccs3)c2C1	12%	3.2µM*	-3%	-1%	-58%	-24%
Cc1ccc(Nc2n[nH]c(C)c2[N+](=O)[O-])cc1	?	-10%	-18%	-2%	22%	-8%
O=C(Nc1ccc2oc(=O)ccc2c1)c1ccc(-c2cccc([N+](=O)[O-])c2)o1	?	7.9µM*	-28%	-5%	48%	.
CCOC(=O)c1[nH]c2ccccc2c1NC(=S)Nc1cccc(C)c1	?	?	-25%	-1%	-41%	-20%
CC1CCN(C(=O)Cn2cc(SCC(=O)NCc3ccccc3Cl)c3ccccc32)CC1	-5%	.	-8%	1%	.	.
COC(=O)C1=C(C)NC(C)=C(C(=O)OC)C1c1ccc(-c2cccc(Cl)c2Cl)o1	-6%	?	?	?	?	?
O=C(Nc1ccc(F)cc1)C1=CC(=O)N2CCN=C2S1	18µM*	16µM*	-14%	?	-6%	.
COc1ccc(NC(=O)c2ccc3c(=O)n(-c4ccc(OC)cc4OC)c(=S)[nH]c3c2)cc1	-18%	13µM*	?	-12%	-48%	.
O=c1[nH]ncc(N/N=C\c2cccs2)c1Cl	-6%	0%	-4%	10%	-8%	.
COc1cc(/C=N/NC(=O)CC2(C)OCCCO2)ccc1OCc1ccc(Cl)cc1Cl	?	0%	-24%	-1%	-9%	-22%
O=S1(=O)c2ccccc2N(Cc2cccc(C(F)(F)F)c2)c2ccccc21	8%	.	-27%	-13%	.	.
